From PubChem BioAssay (NCATS)
Where “and” joins values, the source holds several entries; their conditions need not be identical. Equal entries are not always repeated. Results filed as inconclusive are left out. Calls of active or inactive are those of the source. Unless noted, the call rests on the fitted dose curve; in most records, active means well fitted curve in the direction sought with a large enough effect; inconclusive means small, poorly fitted or top-dose-only effect, or another doubt; inactive means no such curve, though single readings can be large; an effect the other way counts as inactive or inconclusive.

Columns and labels:
[1] = biological target: Cellular tumor antigen p53 (Homo sapiens) (UniProt P04637); assay: Primary qHTS for small molecule compounds that upregulate eGFP-tagged delta133p53alpha (in N-terminal) cells. (AID 2060322); settings: NCI-H358 eGFP-delta133p53alpha fluorescence, 24 h; activation: stronger effect = higher value;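 further: cells pre-induced with doxycycline then dosed without doxycycline; series mostly up to about 56 µM; 0% = DMSO vehicle and 100% = reference activator; nearly all actives have a fitted effect of over 75% in size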
Summary of the method: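 NCI-H358 cells pre-induced 24 h with 10 ng/ml doxycycline for eGFP-delta133p53alpha, plated dox-free and exposed 24 h at 37C to titrated compounds. Fixed, Hoechst-stained; gated GFP peak intensity by laser scanning cytometry, normalized to DMSO (0%) and 57.5 uM 5-azacytidine (100%).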

[2] = biological target: Cellular tumor antigen p53 (Homo sapiens) (UniProt P04637); assay: Primary qHTS for small molecule compounds that upregulate eGFP-tagged delta133p53alpha (in C-terminal) cells. (AID 2060324); further: potency means the concentration at half of the fitted maximal effect
Summary of the method: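 Doxycycline (100 ng/ml, 24 h) first induced the eGFP fusion in NCI-H358 C-terminal-tag cells. Washed-out cells then received titrated compounds for 24 h at 37 °C before paraformaldehyde fixation, Hoechst staining and cytometric GFP quantification.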

[3] = biological target: Retinaldehyde dehydrogenase 3 (Homo sapiens) (UniProt P47895); assay: qHTS for Inhibitors of the Aldehyde Dehydrogenase Family (ALDH1A3) Primary screen (AID 2061315);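 further: plate controls were DMSO vehicle for no effect and reference inhibitor for full effect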
[4] = BET inhibitor-based combinations targeting novel dependencies in MECOM-rearranged (r) AML: SET-2 cell line (AID 2202231); settings: SET-2 AML cells viability, CellTiter-Glo luminescence, 48 h; viability: stronger effect = lower value, concentration not given here; further: nearly all actives have a fitted effect of over 35% in size; further: potency means the concentration at half of the fitted maximal effect;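 on viability: plate controls were DMSO treated cells for no effect and wells without cells for full effect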
Summary of the method: (§1)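 AML cell lines seeded at 500 cells/well, treated with 11-point dose curves for 48 h. Viability by CellTiter-Glo luminescence, normalised to DMSO and empty wells; activity expressed as AUC and per-cell-line Z-transformed AUC.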

[5] = BET inhibitor-based combinations targeting novel dependencies in MECOM-rearranged (r) AML: OCI-AML3 cell line (AID 2202232); settings: Potency: OCI-AML3 viability; further: nearly all actives have a fitted effect of over 35% in size; further: potency means the concentration at half of the fitted maximal effect
Summary of the method: as §1

[6] = BET inhibitor-based combinations targeting novel dependencies in MECOM-rearranged (r) AML: MV-4-11 cell line (AID 2202233); further: nearly all actives have a fitted effect of over 45% in size; further: potency means the concentration at half of the fitted maximal effect
Summary of the method: (§2)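 Cells at 500/well were exposed for 48 hr to MIPE v5.0 drugs as 11-point dose curves. Viability was read by CellTiter-Glo luminescence and normalized to DMSO and empty-well controls. Activity was expressed as AUC and per-cell-line Z-AUC.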

[7] = BET inhibitor-based combinations targeting novel dependencies in MECOM-rearranged (r) AML: HNT-34 cell line (AID 2202234);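 further: plate controls were vehicle wells for no effect and cell-free wells for full effect; nearly all actives have a fitted effect of over 35% in size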
Summary of the method: as §2

[8] = BET inhibitor-based combinations targeting novel dependencies in MECOM-rearranged (r) AML: UCSD-AML1 cell line (AID 2202235); further: nearly all actives have a fitted effect of over 40% in size; further: potency means the concentration at half of the fitted maximal effect
Summary of the method: as §2

[9] = BET inhibitor-based combinations targeting novel dependencies in MECOM-rearranged (r) AML: AML-191 cell line (AID 2202236;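 further: plate controls were vehicle wells for no effect and wells without cells for full effect; nearly all actives have a fitted effect of over 35% in size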)
Summary of the method: as §1

[10] = BET inhibitor-based combinations targeting novel dependencies in MECOM-rearranged (r) AML: AML-194 cell line (AID 2202237;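 further: plate controls were vehicle wells for no effect and wells without cells for full effect; nearly all actives have a fitted effect of over 40% in size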)
Summary of the method: as §1

[11] = qHTS for Inhibitors of the Aldehyde Dehydrogenase Family (ALDH1A2, ALDH1A3, ALDH2, ALDH3A1) (AID 2061307); further: nearly all actives have a fitted effect of over 50% in size; on Potency: test system not described further here; potency means the concentration at half of the fitted maximal effect
[12] = biological target: Retinaldehyde dehydrogenase 3 (Homo sapiens) (UniProt P47895); assay: qHTS for Inhibitors of the Aldehyde Dehydrogenase Family (ALDH1A3) Confirmatory screens (AID 2061311); further: nearly all actives have a fitted effect of over 60% in size; further: potency means the concentration at half of the fitted maximal effect
[13] = biological target: Retinal dehydrogenase 2 (Homo sapiens) (UniProt O94788); assay: qHTS for Inhibitors of the Aldehyde Dehydrogenase Family (ALDH1A2) Confirmation screens (AID 2061314); further: nearly all actives have a fitted effect of over 65% in size; further: potency means the concentration at half of the fitted maximal effect
[14] = biological target: Retinaldehyde dehydrogenase 3 (Homo sapiens) (UniProt P47895); assay: qHTS for Inhibitors of the Aldehyde Dehydrogenase Family (ALDH1A3) Validation screen (AID 2061312); further: on the % scale 0 is the no-effect control and ±100 the full control effect; nearly all actives have a fitted effect of over 45% in size
[15] = biological target: Aldehyde dehydrogenase, mitochondrial (Homo sapiens) (UniProt P05091); assay: qHTS for Inhibitors of the Aldehyde Dehydrogenase Family (ALDH2) Confirmatory screens (AID 2061303; active means well fitted inhibition curve with a large enough effect; title and protocol of this record describe different tests; further: on the % scale 0 is the no-effect control and ±100 the full control effect; nearly all actives have a fitted effect of over 45% in size)
[16] = biological target: Aldehyde dehydrogenase 1A1 (Homo sapiens) (UniProt P00352); assay: qHTS for Inhibitors of the Aldehyde Dehydrogenase Family (ALDH1A1) Confirmatory screens (AID 2061316); further: nearly all actives have a fitted effect of over 65% in size; further: potency means the concentration at half of the fitted maximal effect

Cellular tumor antigen p53 (Homo sapiens), sequence (P04637 whole entry, looked up, the tested form may be a part): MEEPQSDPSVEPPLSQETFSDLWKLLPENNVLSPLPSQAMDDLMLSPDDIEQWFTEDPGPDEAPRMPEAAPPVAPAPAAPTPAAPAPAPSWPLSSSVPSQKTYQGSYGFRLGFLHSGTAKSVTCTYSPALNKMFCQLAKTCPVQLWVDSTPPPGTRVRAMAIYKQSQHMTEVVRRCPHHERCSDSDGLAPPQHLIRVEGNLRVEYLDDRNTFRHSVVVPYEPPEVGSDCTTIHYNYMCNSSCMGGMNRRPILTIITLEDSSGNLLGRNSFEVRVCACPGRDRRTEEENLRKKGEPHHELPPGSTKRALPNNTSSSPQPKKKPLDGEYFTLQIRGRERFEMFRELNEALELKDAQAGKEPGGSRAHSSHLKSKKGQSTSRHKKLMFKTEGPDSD

COc1ccc(/C=C/C(=O)Nc2ccccc2C(=O)O)cc1OC
inactive: activation [1] 22.3% and 8.92% | Potency [2] | Potency [3] | viability [4] 104% | Potency [5] | Potency [6] | Potency [7] | Potency [8] | Potency [9] | Potency [10]

COc1cc(/C=C(\C#N)C(=O)c2ccc(O)c(O)c2)cc(I)c1O
active: Potency [2] 16.9 µM | Potency [11] 4 µM | Potency [12] 8.96 µM | Potency [13] 12.7 µM
inactive: activation [1] 0.259%

CO/N=C(\C(=O)N[C@@H]1C(=O)N2C(C(=O)O)=C(CSc3nc(=O)c(O)nn3C)CSC12)c1csc(N)n1 (some centres undefined)
inactive: activation [1] 4.05% | Potency [2] | Potency [14]

CCCCS(=N)(=O)CC[C@H](N)C(=O)O (some centres undefined)
inactive: activation [1] -3.27% | Potency [2] | Potency [14]

COc1ccc(NC(=O)/C=C/c2ccc(Cl)cc2)cc1
inactive: activation [1] -18.7% | Potency [2] | Potency [14]

OCc1ccc(-c2nn(Cc3ccccc3)c3ccccc23)o1
inactive: activation [1] -12.3% and 3.48% | Potency [2]
active: Potency [4] 16.6 µM | Potency [5] 23.5 µM | Potency [6] 5.9 µM | Potency [8] 20.9 µM

COc1cc(/C=C(\C#N)C(=O)Nc2nnc(C(F)(F)F)s2)ccc1OCc1ccc(C(F)(F)F)cc1C(F)(F)F
inactive: activation [1] -42% | Potency [2] | Potency [15] | Potency [11] | Potency [13] | Potency [16] | viability [4] 111% | Potency [6] | Potency [7] | Potency [8] | Potency [9] | Potency [10]

C[N+](C)(C)CCOC(=O)CCC(=O)OCC[N+](C)(C)C
inactive: activation [1] -8.47% | Potency [2] | Potency [15] | Potency [11] | Potency [12] | Potency [13] | Potency [16]

C[C@](N)(Cc1ccc(O)c(O)c1)C(=O)O
inactive: activation [1] 3.95% and 1.83% and 6.56% | Potency [2] | Potency [5] | Potency [7] | Potency [8] | Potency [10]

O=C(Nc1cccc(C(=O)Nc2ccc(S(=O)(=O)O)c3cc(S(=O)(=O)O)cc(S(=O)(=O)O)c23)c1)Nc1cccc(C(=O)Nc2ccc(S(=O)(=O)O)c3cc(S(=O)(=O)O)cc(S(=O)(=O)O)c23)c1
inactive: activation [1] -8.79% | Potency [2] | Potency [14]

C=Cc1c(C)c2cc3[nH]c(cc4nc(cc5nc(cc1[nH]2)C(C)=C5CCC(=O)O)C(CCC(=O)O)=C4C)c(C)c3C=C
active: Potency [11] 10.1 µM | Potency [12] 25.2 µM | Potency [16] 12.7 µM
inactive: activation [1] -11.7% and -48.8% | Potency [2] | Potency [14]
